# Screening data deposited in PubChem BioAssay by Sanford-Burnham Center for Chemical Genomics.
# HIF-2a block: inhibitors of HIF-2a; 786-0 RCC cells HIF-2a reporter, luciferase luminescence, overnight; inhibition, % at 18.8 µM; 360,000 tested, 0.72% active; AID 624352;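 active means inhibition of the luminescence signal of 40% or more relative to plate controls, in a single-dose primary screen at 18.75 µM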
# CF NFkB inh: cystic fibrosis NF-kB activation inhibition | 360,000 tested, 0.86% active | KKLEB NF-kB-GFP reporter, PAF-induced, GFP fluorescence overnight | inhibition, % at 5 µM | AID 588850;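 active means at least 50% inhibition at 5 µM, scaled per plate between neutral and stimulator controls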;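 further: PAF is a Pseudomonas aeruginosa culture filtrate used as stimulus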
# Peg3 prom inh-1: inhibitors of Peg3 promoter | HeLa PEG-Prom luciferase reporter, luminescence, overnight | AID 588405 | 360,000 tested, 1.7% active | inhibition, % at 20 µM;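 active means inhibition of at least 50% at 20 µM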
# KKLEB cytotox: reduces viability of KKLEB cystic fibrosis airway cells. 360,000 tested, 0.36% active. activity change (cytotoxicity), % at 5 µM. AID 602141. KKLEB CF airway cells viability, ATPlite luminescence, overnight; stronger effect = lower value; cells stimulated with P. aeruginosa culture filtrate;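 active means corrected activity change at or below -50% at 5 µM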
# TROY signal inh: inhibitors of TROY-dependent NF-kB signaling | inhibition, % at 10 µM | Q293 LMP1-TROYcd NF-kB luciferase reporter, 4 h | 360,000 tested, 0.98% active | AID 1347056;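 active means compounds whose plate-normalised and pattern-corrected inhibition of the luciferase reporter signal at the single screening dose is 50% or more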
# TWEAK-Fn14 inh: inhibitors of TWEAK-Fn14 interaction signaling; TWEAK-stimulated Fn14 reporter cells, luciferase luminescence, 8 h; 360,000 tested, 2% active; AID 1159606; inhibition, % at 10 µM; in the data active means inhibition above about 50%
# Peg3 prom inh-2: Peg3 promoter inhibition confirmation | shares compounds with Peg3 prom inh-1 | HeLa PEG-Prom luciferase reporter, luminescence, overnight | inhibition, % at 20 µM | 1,300 tested, 84% active | AID 602417;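 active means at 20 µM dose, 40% or more inhibition averaged across four replicates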
# A number is an active result; – = inactive; · = not tested or not shown; ! = not active in a repeat. Most compounds without a hit are left out; they make up all but 4% or so of the library.
SMILES,HIF-2a block,CF NFkB inh,Peg3 prom inh-1,KKLEB cytotox,TROY signal inh,TWEAK-Fn14 inh,Peg3 prom inh-2
CN=c1scc(-c2ccccc2F)n1/N=C/c1ccc[nH]1,92,–,91,-55,83,105,92
O=C(Nc1ccc(F)c(F)c1)c1ccccc1,–,–,–,–,–,–,·
CCSc1ccc(NC(=O)c2cccnc2)cc1,–,–,–,–,–,–,·
COc1ccc2c(C#CCCO)c(-c3ccc(S(C)(=O)=O)cc3)sc2c1,–,–,50.2,–,–,–,42.2
COc1ccc(/C=C(\NC(=O)c2ccc(OC)cc2)C(=O)NC(CCSC)C(=O)O)cc1 (configuration not stated),–,–,–,–,–,–,·
Cc1cccc(CN2C(=O)[C@H]3Cc4c([nH]c5ccccc45)C(C)(C)N3C2=O)c1,–,–,60,–,–,–,49
Cc1ccc(-c2nnc(N3CCN(c4ccccn4)CC3)c3ccccc23)cc1,–,–,77,–,54,–,84
CC(C)Cc1ccc(C(C)C(N)=NCCc2ccccc2)cc1 (configuration not stated),–,–,104,–,–,–,99
O=C(CCCCC(=O)Sc1ccccc1)Sc1ccccc1,–,–,–,–,–,–,·
N/C(=N\OC(=O)c1ccc(Cl)cc1)c1ccccn1,–,–,78.3,–,69.7,101.2,–
COc1ccc(-c2nc(=S)c3c(n2CCN2CCOCC2)CC(C)(C)OC3)cc1,–,–,–,–,–,–,·
CCOc1ccc2[nH]c3ncccc3c(=O)c2c1,–,–,–,–,–,–,·
CSc1ccc2c(c1)C(N1CCN(C)CC1)Cc1ccccc1S2 (configuration not stated),–,–,82!,–,–,–,84
CC(C)NC(=O)N1CCN(c2ccncc2S(=O)(=O)N2CCOCC2)CC1,–,–,–,–,–,–,·
N/C(=N\N=Cc1ccc2c(c1)OCO2)NN=Cc1ccc2c(c1)OCO2,–,–,–,–,–,–,·
COc1ccccc1N1CCN(C(=O)c2sc3ncnc(N4CCN(c5ccccn5)CC4)c3c2C)CC1,–,–,84,–,–,–,74
COc1ccc(C(=O)O/N=C(\N)c2ccccn2)cc1,–,–,98.8,–,84.4,102.6,91.9
Cc1cc(C)c(C)c(S(=O)(=O)N2CCN(C(=O)c3cc(=O)[nH]c4ccccc34)CC2)c1C,–,–,58.9,–,–,53.6,58.4
CC1=CC(C)[C@H](/C=N/n2c(=O)[nH]c3c([nH]c4ccc(C)cc43)c2=O)C(C)C1 (some centres not stated),–,–,61.5,–,–,–,–
Cc1ccc(C(C(=O)NCc2ccco2)N(C(=O)CNC(=O)c2cccs2)c2c(C)cccc2C)cc1 (configuration not stated),–,–,66,–,–,–,–
N#CCC(=O)N1CC2(CC(c3cccc(NC(=O)COc4ccc(Cl)cc4)c3)=NO2)C[C@@H]1C(N)=O (some centres not stated),–,–,–,–,–,–,·
Cc1ccccc1C(=O)c1cccn1CC(=O)NCCCN1CCCCC1,–,–,–,–,–,–,·
Oc1c(Br)cc(Br)c2cccnc12,–,–,50.2,–,–,–,59.1
COc1cc(C(=O)NCCc2c[nH]c3ccccc23)ccc1OCc1c(C)noc1C,–,–,63,–,–,–,–
COc1ccc(C(=O)NNC(=O)c2ccccn2)cc1,82.6,–,104.6,–,87.0,102.2,95.3
SMILES,HIF-2a block,CF NFkB inh,Peg3 prom inh-1,KKLEB cytotox,TROY signal inh,TWEAK-Fn14 inh,Peg3 prom inh-2
CCCC(=O)NC(c1cccc([N+](=O)[O-])c1)c1ccc2cccnc2c1O (configuration not stated),–,–,58,–,–,–,66
Cc1cc(Cl)ccc1OCC(=O)OC(C)C(=O)N(C)C (configuration not stated),–,–,–,–,–,–,·
CS(=O)(=O)c1ccc(-c2sc3ccccc3c2C#CCCO)cc1,–,–,54.0,–,–,–,60.0
O=C(N/N=C/c1ccc(Cl)c([N+](=O)[O-])c1)c1cc(-c2ccc3c4c(cccc24)CC3)n[nH]1,–,–,111,–,–,64,55
O=C(CCCN1C(=O)/C(=C/c2cccs2)SC1=S)Nc1cccnc1,–,–,–,–,–,–,·
CCN1C(=O)C(=Cc2cccc(OC)c2Oc2ccc([N+](=O)[O-])cc2[N+](=O)[O-])SC1=S,–,88,108,-84,–,91,72
c1cc2c3c(cccc3c1)NC1(CCC3(CC1)Nc1cccc4cccc(c14)N3)N2,–,–,76,–,–,–,75
CC(C)CNC(=S)NC(=O)c1ccccc1Cl,–,–,–,–,–,–,·
COc1ccccc1N(C)S(=O)(=O)c1ccc(C(=O)Nc2ncc(C)s2)cc1,–,–,–,–,–,–,·
COc1cccc(-c2cc(N3CCN(C(=O)c4ccoc4)CC3)n3nc(-c4cccc(Cl)c4)cc3n2)c1,–,–,–,–,–,–,·
CCc1ccc(NC(=O)CSc2nnnn2-c2cccnc2)cc1,–,–,–,–,–,–,·
Cc1ccc(-n2nc3c(=O)n(CC(=O)NCc4ccc(C)o4)nc(C)c3c2C)cc1,–,–,–,–,–,–,·
CC(=O)N/N=C/c1cc(C(C)(C)C)cc(/C=N/NC(C)=O)c1O,–,–,–,–,–,–,·
CCOc1ccccc1CN1CCN(Cc2ccc(C)o2)C(CCO)C1 (configuration not stated),–,–,–,–,–,–,·
Cc1ccc(C)c(CN2C(=O)c3ccccc3S(=O)(=O)c3ccc(C(=O)N4CCN(C)CC4)cc32)c1,–,–,–,–,–,–,·
Cc1ccc(S(=O)c2ccc([N+](=O)[O-])c3nonc23)cc1 (configuration not stated),–,–,51,–,–,–,98
CCOCCCNC(=O)CN1C(=O)CSc2ccccc21,–,–,–,–,–,–,·
O=C(Nc1cccc(F)c1)N1CCCCCC1,–,–,–,–,–,–,·
COc1ccccc1C1c2ccc3ccccc3c2Oc2ncn(CCCO)c(=N)c21 (configuration not stated),–,–,101.9,–,–,–,97.2
O=C(NCC1CCCO1)C(c1ccc(F)cc1)N(C(=O)Cn1nnc(-c2ccc(F)cc2)n1)c1cccc(O)c1 (configuration not stated),–,–,56,–,–,–,51
